We go through eight compounds from PubChem BioAssay (NCI).

Molecules are shown by their SMILES. This is part of a sample that, as a whole, favours compounds with a hit. Of some 83,000 tested, about 20% had one in any assay.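 Step 1: grow cells in 96-well plates. Step 2: add test compound at a single concentration. Step 3: incubate 48 h. Step 4: record percent growth.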 Unmarked numbers belong to inactive results. The source made the active and inactive calls. How the source made its calls: active means growth percent below 10; inactive means the rest.

What all share (assay): NCI-60 one-dose screen, 48 h (100 = growth as untreated, 0 = no growth, -100 = all killed)
Common to all, as to details: 10 µM unless noted

In assay [1] the test system is HCT-15 colon.
Assay [2] concerns HT29 colon.
Assay [3] relates to SNB-75 CNS.
In assay [4] the test system is SNB-19 CNS.
Assay [5] deals with U251 CNS.
The test system of assay [6] is PC-3 prostate.
The test system of assay [7] is SK-MEL-5 melanoma.
Assay [8] deals with UACC-62 melanoma.
In assay [9] the test system is LOX IMVI melanoma.
The test system of assay [10] is SK-MEL-28 melanoma.
For assay [11], the system named is SK-MEL-2 melanoma.
The test system of assay [12] is EKVX NSCLC.
Assay [13] concerns UO-31 renal.
The test system of assay [14] is TK-10 renal.
Assay [15] deals with ACHN renal.
For assay [16], the system named is CAKI-1 renal.
Assay [17] has as its system A498 renal.
Assay [18] deals with CCRF-CEM leukemia.
Assay [19] relates to MOLT-4 leukemia.
In assay [20] the test system is SN12C renal.

In the case of `Cc1nc2sc(C(=O)Nc3cccc(Cl)c3C)c(N)c2cc1C(=O)/C=C/c1ccccc1`, the growth in assay [1] was -66.4% (active); in [2], -58.6% (active); in assay [3] it was 12.6%; in [4] it was -41.8% (active); in [5] it was -73.6% (active); in assay [6] it was 0.225% (active). Moreover, the growth in assay [7] was -10.8% (active); in [8], 2.03% (active); in [9], -75.8% (active); in [10], 27.3%; in assay [11], 33.8%; in assay [12], 43.9%. The growth in [13] is -60.1% (active); in [14] it was -12.9% (active); in assay [15], 3.93% (active); in assay [16], -62.1% (active); in [17] it was -6.27% (active); in [18] it was 8.78% (active). In assay [19], the growth was 16.8%.
`COc1ccc2cc(-c3nc4ccc(C)cn4c3NCc3ccco3)c(=O)[nH]c2c1`: the growth was 75.8% in assay [1]; 79.9% in assay [2]; 56% in [3]; 34.6% in assay [4]; 75.1% in assay [5]; 46.1% in assay [6]. Moreover, the growth was 56.9% in assay [7]; 46% in [8]; 75.8% in [9]; 81.8% in assay [10]; 105% in [11]; 55.9% in [12]. Further, the growth in assay [13] is 47.8%; in assay [14], 71%; in [15], 45.4%; in assay [16] it was 50.8%; in assay [17], 43.8%; in assay [18] it was 62.3%. Also, the growth in assay [19] was 52.7%.
As for `Cc1cccc(NC(=O)N/C(N)=N/c2nc3ccccc3s2)c1`, the growth in [1] is 23%; in assay [2] it was 11.3%; in assay [3], 4.63% (active); in assay [4] it was 42.3%; in assay [5], 28.9%; in [6], 34.2%. Further, the growth was 23.7% in [7]; 33.5% in assay [8]; 34.4% in assay [9]; 63% in assay [10]; 33% in assay [11]; 43.9% in assay [20]. The growth in assay [13] is 38.6%; in assay [14], 59%; in [15] it was 38.7%; in [16] it was 25%; in [17], -3.86% (active); in assay [19], 35.7%.
For `CCOC(=O)c1cnn(CC(C)O)c1NC(=O)NCc1cccc(F)c1` (centres undefined), the growth was 107% in assay [1]; 84.3% in assay [2]; 104% in assay [3]; 107% in [4]; 97.4% in assay [5]; 73.3% in assay [6]. The growth was 100% in assay [7]; 92.2% in [8]; 97.1% in assay [9]; 113% in [10]; 85.6% in [11]; 103% in [20]. Besides, the growth in assay [13] was 91.7%; in [14], 86.9%; in assay [15], 106%; in assay [16], 97.3%; in assay [17], 96.4%; in [18], -2.06% (active). In addition, in [19], the growth was 81.4%.
In the case of `CCN(CC)CCOc1ccc(C(=O)/C=C\c2ccc(Cl)cc2Cl)cc1`, the growth was 2.05% (active) in assay [1]; -19.6% (active) in [2]; 82.9% in [3]; 56.7% in assay [4]; 24.9% in assay [5]; 23.3% in assay [6]. Moreover, the growth in assay [7] was 6.5% (active); in assay [8], -34.5% (active); in assay [9], -77.3% (active); in [10], 32.5%; in [11] it was 81%; in [12], 63.5%. Also, the growth is 25% in [13]; 75.9% in assay [14]; 52.7% in [15]; 55% in [16]; 70% in assay [17]; 7.28% (active) in [18]. In assay [19], the growth was -13.1% (active).
Take `COc1ccc(C/C(C)=C(\c2ccc(Cl)cc2)c2ccc(OCCN3CCCC3)cc2)cc1`: the growth in assay [1] was 40.2%; in [2], 19.6%; in assay [3] it was 88.5%; in [4], 92.1%; in [5], 61.1%; in assay [6], 77.8%. Moreover, the growth in assay [7] is 89.7%; in assay [8], 90.8%; in [9], 82.9%; in assay [10], 91.4%; in [11], 96.8%; in assay [12], 96.7%. Moreover, the growth in assay [13] is 66.3%; in assay [15], 94.8%; in assay [16] it was 83.4%; in [17] it was 110%; in assay [19] it was 44.6%.
Take `CNC(=O)NCC1OC(n2cnc3c(NC(=O)Nc4ccccc4)ncnc32)C2OC(=O)CC12` (centres undefined): the growth in assay [1] was 92.2%; in assay [2], 110%; in assay [3] it was 96.7%; in assay [4] it was 103%; in [5] it was 96.2%; in assay [6] it was 99.8%. Further, the growth in assay [7] was 110%; in assay [8], 99.2%; in assay [9], 62.7%; in assay [10], 107%; in assay [11] it was 70%; in assay [12], 102%. The growth in assay [13] was 64.2%; in assay [14] it was 99.3%; in assay [15], 94.9%; in assay [16], 100%; in assay [17] it was 93.7%; in assay [18], 94.1%. The growth in [19] was 69.7%.
Consider `Cc1nc2sc(C(=O)Nc3ccccn3)c(N)c2cc1C(C)O` (centres undefined), for which the growth in assay [1] was 36.4%; in assay [2], 27.4%; in assay [3], 89.3%; in assay [4], 64.7%; in [5], 48.8%; in assay [6] it was 72.7%. The growth is 45% in [7]; 42.7% in assay [8]; 67.1% in [9]; 67.4% in assay [10]; 53.9% in assay [11]; 86% in assay [12]. Moreover, the growth in [13] was 78.4%; in assay [14] it was 79.4%; in [15], 89%; in [16] it was 85.5%; in assay [17] it was 77.1%; in assay [18], 49.6%. In addition, the growth in assay [19] was 64.1%.
